# Laboratory results reported in PubChem BioAssay AID1851 (National Center for Advancing Translational Sciences (NCATS), 2009).
# “And” between values parts separate entries of the source, which are not always exact repeats. Equal entries are not always repeated. About 5,800 (36%) of roughly 16,000 compounds were called active. Another 23% or so got no clear call; they are omitted. Calls come from the whole dose curve; as a rule, active = well fitted curve in the direction sought with a large enough effect; inconclusive = small, poorly fitted or top-dose-only effect, or effect the other way; inactive = no such curve, though single readings can be large or run the other way. This is one part of the list.
# Biological target: Cytochrome P450 2C19 (Homo sapiens) (UniProt P33261)
# Assay: Cytochrome panel assay with activity outcomes
# Details: recombinant CYP, pro-luciferin dealkylation, luminescence, p450-cyp2c19; series mostly up to 57.1 µM; activity, negative = inhibition: at the top concentration
# % is set by controls: 0 for no effect and ±100 for the full control effect.
# Chain of Cytochrome P450 2C19 (Homo sapiens) (P33261 whole entry, looked up): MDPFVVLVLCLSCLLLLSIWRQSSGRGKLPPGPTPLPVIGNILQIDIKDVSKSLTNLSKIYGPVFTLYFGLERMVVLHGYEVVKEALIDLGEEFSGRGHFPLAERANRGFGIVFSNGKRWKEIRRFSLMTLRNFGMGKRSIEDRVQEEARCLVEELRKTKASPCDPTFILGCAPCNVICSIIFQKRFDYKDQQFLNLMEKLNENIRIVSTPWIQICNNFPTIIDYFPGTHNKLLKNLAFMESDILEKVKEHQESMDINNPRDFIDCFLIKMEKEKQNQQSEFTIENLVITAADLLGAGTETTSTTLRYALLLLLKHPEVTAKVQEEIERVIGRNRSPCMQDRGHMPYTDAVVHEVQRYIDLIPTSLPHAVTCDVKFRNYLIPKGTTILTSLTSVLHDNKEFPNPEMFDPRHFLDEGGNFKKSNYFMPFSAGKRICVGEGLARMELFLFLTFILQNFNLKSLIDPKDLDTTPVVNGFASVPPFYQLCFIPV
SMILES,"activity, negative = inhibition",AC50
O=C(c1cnccn1)N1CCC[C@@]2(CCN(c3ccncc3)C2)C1,3.85% (inactive),
Cc1nnc(C)n1/N=C/c1ccc(-c2ccccc2)cc1,-11.6% (inactive),
C[C@@H](C(=O)Nc1ccc2ccccc2c1)[C@@H]1C[C@@]1(C)[C@@H](NC(=O)c1cnccn1)c1ccccc1,,inactive
O=C1c2cccnc2C(O)N1C1CCCCC1 (stereo not drawn),-28.3% (inactive),
COc1cccc(NS(=O)(=O)c2ccc3[nH]cc(C(=O)NCCN4CCOCC4)c(=O)c3c2)c1,,22.4 µM (active)
Nc1nc(-c2cc(-c3cccc4ccccc34)nc(N)n2)cc(-c2cccc3ccccc23)n1,11.9% [at 11.4 µM] (inactive),
O=C(CCC(=O)OCc1ccc(C(=O)Oc2ccccc2)cc1)Nc1cccc2ccccc12,,11.2 µM (active)
COc1ncc2nc(-c3ccccc3)c(=O)n(-c3ccccc3)c2n1,-27.6% (inactive),
NC(=O)CNC(=O)[C@@H]1CC2(CC(c3cccc([N+](=O)[O-])c3)=NO2)CN1C(=O)c1ccccc1 (stereo partly drawn),,inactive
COCCn1c(=O)c(-c2ccc(OC)cc2)nc2cnc(N3CCNCC3)nc21,-6.8% (inactive),
COc1ccc(C(=O)NC2(C(F)(F)F)C(=O)Nc3c2c(=O)[nH]c(=O)n3CCc2ccc(OC)c(OC)c2)cc1 (stereo not drawn),,inactive
O=C(CN(C(=O)CSc1nc2ccccc2o1)c1cccc(F)c1)NC1CCCCC1,,1 µM (active)
O=C1c2ccccc2C(=O)c2c1ccc(C(=O)O)c2-c1ccc2ccccc2c1,,2.51 µM (active)
COc1cc(CNn2nnnc2N)ccc1OCc1c(Cl)cccc1Cl,,2.51 µM (active)
COc1cccc(-c2nccc(NCc3cnc(C)cn3)n2)c1,-39.6% (inactive),
O=C1C[C@@H](O)[C@@H](O)[C@H]2[C@@H]3C(=O)N(C4CCCCC4)C(=O)[C@@H]3CC[C@H]12,13.8% [at 11.4 µM] (inactive) and 12.1% [at 11.4 µM] (inactive) and 0.0924% [at 11.4 µM] (inactive),
O=S(=O)(O)c1ccc(-c2nnc(-c3ccccn3)nc2-c2ccc(S(=O)(=O)O)o2)o1,-6.8% [at 11.4 µM] (inactive),
c1ccc(C[n+]2cccc(-c3cc4ccccc4[nH]3)c2)cc1,22.1% [at 11.4 µM] (inactive),
Cc1onc(C(=O)/C=C/N(C)C)c1C(=O)Nc1nccs1,-12.2% (inactive),
COC(=O)c1sccc1NC(=O)CSc1ccccc1NS(=O)(=O)c1ccc(Cl)cc1,,0.794 µM (active)
COc1ccc(NC(=O)N2CCCC3(CCN(C(=O)c4cccn4C)CC3)C2)cc1,-8.93% (inactive),
Cc1cc(NC(=O)c2cc(C(C)C)on2)no1,,14.1 µM (active)
Cc1cc(Cn2cnc3c2C[C@@H](C(=O)O)N(C(=O)C(c2ccccc2)c2ccccc2)C3)ccc1N(C)C,,1.58 µM (active)
Nc1[nH]n2c(=O)c3c(nc2c1N=Nc1ccccc1)CCCC3,-28.5% (inactive),

SMILES,"activity, negative = inhibition",AC50
COc1ccc(N2CCN(Cc3nc4c(c(=O)n(C)c(=O)n4C)n3CC(C)=O)CC2)cc1,8.13% (inactive),
Cc1nc(NC(=O)c2ccccc2)sc1-c1csc(Nc2ccc(Cl)cc2)n1,,0.316 µM (active)
NC(=O)c1nnn(Cc2cc(Cl)c(C(=O)c3ccc(Cl)cc3)c(Cl)c2)c1N,-30.1% [at 11.4 µM] (inactive),
CCn1c(CCNC(=O)c2ccccc2Cl)n[nH]c1=S,-10.1% (inactive),
C(=C\c1nnc(-c2cccs2)o1)/c1ccccc1,,22.4 µM (active)
COCCn1c(=O)c(CCc2ccccc2)nc2cnc(OC)nc21,,0.794 µM (active)
COC(=O)[C@@H]1CC[C@H](C)[C@@H](c2ccc(C)cc2)N1C(=O)c1ccc(/C=N\OCC[C@@H]2C=C[C@H](OC(C)=O)[C@H](COC(C)=O)O2)cc1,-15.5% [at 11.4 µM] (inactive),
Clc1cccc(C=NC=Nc2cccc(Cl)c2)c1,,10 µM (active)
COc1cc(Cn2cnnn2)ccc1O,-23.8% (inactive),
CC1(C)CC2(CC(c3cccs3)c3cc(Cl)c(O)cc3O2)NC(=S)N1 (stereo not drawn),,2.82 µM (active)
CCCCN1CSC(=S)N(Cc2ccccc2)C1,,1.26 µM (active)
O=[N+]([O-])c1ccc(CSCc2ccc(Cl)cc2)cc1,,0.398 µM (active)
COc1c(O)cc2c(c1O)[C@@H]1O[C@@H](CO)[C@@H](O)[C@@H](O)[C@@H]1OC2=O,32.9% [at 25.6 µM] (inactive),
COc1ccccc1CCn1c(=O)c(-c2ccccc2)nc2cncnc21,,0.631 µM (active)
CN(C(=O)Cn1nnc(-c2cccc(C(F)(F)F)c2)n1)C1CCCCC1,7.73% (inactive),
CN1CCN(c2ncc3nc(CCc4ccccc4)c(=O)n(C)c3n2)CC1,-32% (inactive),
Cc1ccc(-c2csc(C(C#N)=C3CCCC3)n2)cc1,,2.24 µM (active)
Cc1ccc(S(=O)(=O)/N=C2/NC(=O)/C(=C/c3cccnc3)S2)cc1,,2.24 µM (active)
O=C(O)c1ccc(Sc2nnnn2-c2ccccc2)c([N+](=O)[O-])c1,-3.77% (inactive),
NS(=O)(=O)c1ccc(N=Nc2c(O)c(C(=O)O)cc3ccccc23)cc1,9.68% [at 11.4 µM] (inactive),
CCCN1C(=O)/C(=C/c2ccc(C)s2)SC1=Nc1ccc(OC)cc1,,11.2 µM (active)
Clc1ccc(SCc2cc(-c3ccccc3)no2)cc1,,1.12 µM (active)
CC1CCN(c2ccccc2NC(=S)NC(=O)c2cccs2)CC1,,8.91 µM (active)
N#Cc1nc(COc2ccccc2Cl)oc1NCc1ccco1,,2.24 µM (active)

SMILES,"activity, negative = inhibition",AC50
COC(=O)c1c(C)nc2ccccc2c1C(=O)O,3.75% (inactive),
Cc1cc(C)nc(NC(=O)c2cccc([N+](=O)[O-])c2C)n1,-21.1% (inactive),
[N-]=[N+]=Nc1ccc(C(=O)CSC[C@@H](NC(=O)CC[C@@H](N)C(=O)O)C(=O)NCC(=O)O)cc1,-17.4% (inactive),
Cc1n[nH]c(C)c1S(=O)(=O)N1CCOCC1,2.95% (inactive),
COC(=O)[C@@]1(Cc2ccc(OC)cc2)[C@@H]2[C@@H](CC(=O)[C@H]2CC(=O)C(=O)N(C)C)CN1C(=O)c1ccccc1,-29.2% (inactive),
C[C@H](c1ccccc1)N1C(=O)[C@H]2[C@@H]3[C@H](O)[C@H](O)CC(=O)[C@H]3CC[C@H]2C1=O,-0.855% [at 11.4 µM] (inactive),
COc1ccc(C(=O)N2CCC3(CC2)CN(c2ccncc2)C3)cc1,12.9% (inactive),
COc1ccc(OC)c(-c2cc(C(=O)O)c3cc4ccccc4cc3n2)c1,2.46% [at 11.4 µM] (inactive),
COc1cccc(OC)c1C(=O)NC(=S)N1CCN(c2ccc(C(F)(F)F)cc2[N+](=O)[O-])CC1,,14.1 µM (active)
C[N+]1(C)CCO[C@](O)(c2ccccc2)C1,42.8% [at 11.4 µM] (inactive),
COc1cccc(C2=NOC(C(=O)NCCN3CCOCC3)C2)c1 (stereo not drawn),-20.2% (inactive),
O=C(CSc1ccc(C(F)(F)F)cc1[N+](=O)[O-])Nc1ccccc1,,0.891 µM (active)
CN(C)c1ccc(-c2nc(N3CCNCC3)c3ccccc3n2)cc1,,15.8 µM (active)
COc1cc(/C=C(/NC(=O)c2ccccc2)C(=O)Nc2ccccc2)c([N+](=O)[O-])cc1OC,,15.8 µM (active)
Cn1c(=O)c(-c2cccs2)nc2cnc(Oc3ccccc3)nc21,-28.2% (inactive),
CCn1c(=O)cc(OCC(=O)Nc2cccnc2)c2ccccc21,-27.8% (inactive),
CCCCCCCCCCCCCCCCCCc1ccc(C(=O)/C=C\C(=O)O)cc1,-4.95% (inactive),
Cc1cc(C)cc(NC(=O)N2CCCC2C(=O)Nc2ccc(-n3cnnn3)c(C)c2)c1 (stereo not drawn),,0.282 µM (active)
CCOC(=O)CCN1C(=O)[C@H]2[C@H]3[C@H](O)[C@H](O)C/C(=N/OC/C=C(\C)CCC=C(C)C)[C@@H]3CC[C@@H]2C1=O,6.34% [at 11.4 µM] (inactive),
NC[C@@H]1O[C@H](O[C@@H]2[C@H](O[C@@H]3O[C@H](CO)[C@@H](COC[C@H]4O[C@@H](CN)[C@@H](O)[C@@H](O)[C@@H]4N)[C@@H]3O)[C@@H](O)[C@@H](N)C[C@H]2N)[C@@H](N)[C@H](O)[C@@H]1O,20.1% [at 25.6 µM] (inactive),
O=C=Nc1ccc(Cc2ccc(N=C=O)cc2)cc1 (tested in a mixture with another compound),-1.1% [at 11.4 µM] (inactive),
CCCC/C=C/C(NC(=O)c1ccc(-c2ccccc2)cc1)c1ccccc1 (stereo not drawn),-0.0339% (inactive),
O=C(CCN1C(=O)c2ccccc2C1=O)Oc1ccc2ccccc2c1,-7.77% (inactive),
Cn1c(-c2ccc(F)cc2)cnc1NCc1ccc(F)cc1,,2.51 µM (active)

SMILES,"activity, negative = inhibition",AC50
Cc1cc(C)c(O)c(Cc2cccc(Cc3cc(C)cc(C)c3O)c2O)c1,8% [at 11.4 µM] (inactive),
COc1cc2c(cc1OC)-c1cc(NCc3ccccn3)nc(=O)n1CC2,7.74% (inactive),
Cc1cc(C(C)(C)C)cc(CNC2CCCCC2)c1O,,0.02 µM (active)
CC1=C(C(=O)N2CCCCCC2)C2(CCC(C)CC2)OC1=O (stereo not drawn),,10 µM (active)
C[C@H](N)CCCC(C)(C)O,19.9% [at 25.6 µM] (inactive),
COc1ccccc1N1CCN(CCCCN2C(=O)CCC2=O)CC1,,10 µM (active)
CCCCCNCc1cccc(Br)c1,,11.2 µM (active)
Cc1ccc2nc(N3CCN(S(=O)(=O)c4ccc5c(c4)OCCO5)CC3)c(C#N)cc2c1,,2.51 µM (active)
N#CCCn1c(=O)c(CCc2ccccc2)nc2cnc(Nc3ccccc3)nc21,2.05% (inactive),
Cc1cccc(C)c1OC1(c2ccccc2)OC(=O)c2ccccc21 (stereo not drawn),,0.251 µM (active)
COc1ccccc1-c1nc(N(C)C)c2ccccc2n1,-17.2% (inactive),
CC1CCN(c2ccc(/C=N/n3nnnc3N)cc2[N+](=O)[O-])CC1,-38.1% (inactive),
Cc1ccc(-c2nn(-c3ccccc3)cc2CSC(=N)N)cc1,,8.91 µM (active)
CC(C)C(=O)Nc1ccc(C(=O)NNC(=O)CCCOc2ccc(Cl)cc2Cl)cc1,,4.47 µM (active)
O=C(CCn1nc(-c2ccc(Cl)cc2)ccc1=O)NCc1ccccn1,-24.9% (inactive),
COC(=O)CNC(=O)CCCCC(=O)NCC(=O)OC,,inactive
Nc1nc(N)nc(CC(=O)O)n1,-6.24% [at 11.4 µM] (inactive),
CC(C)CN1CCCC2(CCN(C(=O)c3cnccn3)CC2)C1,-12.2% (inactive),
c1ccc2cc(Sc3ncnc4c3oc3ccccc34)ccc2c1,,2 µM (active)
Cc1ccc(C(C(=O)NC2CCCCC2)N(CC2CCCO2)C(=O)CNC(=O)c2cccs2)cc1 (stereo not drawn),,10 µM (active)
COc1cccc(Nc2ncc3ncc(=O)n(CCC#N)c3n2)c1,-23.9% (inactive),
